The values below come from PubChem BioAssay AID2494 (National Center for Advancing Translational Sciences (NCATS), 2010).

Activity calls are given as the source filed them.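 The calls were made as follows: active = compounds that inhibit caspase-1 with a complete, partial or top-dose-only concentration response; inactive = the rest.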

This experiment deals with Caspase-1 (Homo sapiens) (UniProt P29466). Briefly: Confirmation Assay for Allosteric/Competitive Inhibitors of Caspase-1. The note with it: Caspase-1 enzyme, fluorogenic peptide substrate, kinetic rate. An excerpt:
NIH Molecular Libraries Screening Centers Network [MLSCN] NIH Chemical Genomics Center [NCGC] MLSCN Grant: 1 X01 MH078950-01 PI Name: Dr. James Wells, Dr. Enrique Perez-Paya, Dr.Janice Williams, Dr. Dennis Wolan, a person NCGC Assay Overview: The caspases (Cysteine Aspartyl Protease) comprise a related family of 14 dimeric proteases that are critical mediators of apoptosis (programmed cell death) and inflammation. The caspases represent an important class of drug targets for stroke, ischemia, cancer and inflammatory diseases. […] One goal of this project was to identify compounds that act as allosteric inhibitors via stabilizing the procaspase form of the enzyme. Previous work in Well's laboratory has shown that such allosteric inhibitors can be identified and these act by binding at the dimer interface of enzyme (Hardy, Lam et al., 2004). The biochemical assay was configured using purified caspase 1 at a high enzyme concentration to promote formation of the homodimers and thus facilitate the identification of allosteric inhibitors. The overall goal was to identify reversible inhibitors with better drug-like properties than the currently available set of aspartyl-containing peptidomimetics that covalently bind the active site. Caspase 1 was assayed using the profluorescent substrate […]. After initiation of the assay with substrate the plates were rapidly read using an automated robotic system (Kalypsys, Inc.) to maintain consistent timing. A kinetic mode of detection was used where the initial rate was collected (estimated final product formation was ~10%). Compounds were screened as a concentration-titration series that ranged from 57 uM to 0.7 nM. Below is the protocol used for caspase 1.
Caspase-1 was dispensed ([…]) into a 1536-well black solid-bottom microplate (Greiner Bio-One, Monroe, USA) using a Bio-RAPTR (Beckman Coulter, Fullerton, USA) nanoliter dispenser for automated addition of reagents, to give a final enzyme concentration of 2 nM. Assay buffer was 50 mM HEPES, pH7.4, containing 1M sodium citrate, 100 mM NaCl, 0.1 mM EDTA, 10 mM DTT, 0.01% CHAPS, 1% DMSO, and 0.1 mg/mL bovine serum albumin (BSA). Aliquots of test compound (23 nL) from a DMSO stock solution were transferred to the enzyme-containing wells using a pintool transfer station (Kalypsys Inc., San Diego, USA), and the plates were incubated for 15 min at room temperature. Each compound was added as a 12-point titration in duplicate. Substrate was dispensed ([…]) to give a final caged fluorescent peptide substrate (Ac-LEHD-AMC) concentration of […], and the initial reaction rate was monitored over 20 min at room temperature. Free AMC was measured by fluorescence detection (lex=340 nm, lem=450) with a ViewLux charge-coupled device-based imager (PerkinElmer, Waltham, USA). Percent inhibition was calculated from the median values of the uninhibited and the uncatalyzed controls, and IC50 values were determined by fitting the concentration-response data with a four-parameter Hill equation as previously described (http://www.ncgc.nih.gov/pub/openhts/curvefit/).
As for `CC(=O)N[C@@H](Cc1ccc(O)cc1)C(=O)N[C@H](C(=O)N[C@@H](C)C(=O)N[C@H](C#N)CC(=O)O)C(C)C`, the Potency was 2.51 nM (active).

In the case of `CONC(=O)C[C@@H](C#N)NC(=O)[C@@H]1CCCN1C(=O)[C@@H](NC(=O)c1ccc(N)c(Cl)c1)C(C)(C)C`, the Potency is 145 nM (active).

Regarding `CC(C)(C)[C@H](NC(=O)c1cc(Cl)cc(Cl)c1)C(=O)N1CCC[C@H]1C(=O)N[C@H](C#N)CC(=O)O`, the Potency is 0.436 nM (active).

`CCOC(=O)C[C@@H](C#N)NC(=O)[C@@H]1CCCN1C(=O)[C@@H](NC(=O)c1ccc(N)c(Cl)c1)C(C)(C)C`: the Potency is 145 nM (active).

On to `CC(C)(C)[C@H](NC(=O)c1ccc(N)c(Cl)c1)C(=O)N1CCC[C@H]1C(=O)N[C@H](C#N)CC(=O)O`, for which the Potency is 0.316 nM (active).

Regarding `Cc1ccccc1C(=O)N[C@H](C(=O)N1CCC[C@H]1C(=O)N[C@H](C#N)CC(=O)O)C(C)(C)C`, the Potency is 2.78 nM (active).

As to `COc1ccc(C(=O)N[C@H](C(=O)N2CCC[C@H]2C(=O)N[C@H](C#N)CC(=O)O)C(C)(C)C)cc1Cl`, the Potency is 0.439 nM (active).

Turning to `CC(=O)N[C@H](C(=O)N[C@@H](C)C(=O)N[C@H](C#N)CC(=O)O)C(C)C`, the call was inactive.

As for `CC(C)(C)[C@H](NC(=O)c1ccc(C(F)(F)F)cc1)C(=O)N1CCC[C@H]1C(=O)N[C@H](C#N)CC(=O)O`, the Potency was 8.33 nM (active).

Turning to `CC(C)(C)[C@H](NC(=O)c1ccc(N)c(Cl)c1)C(=O)N1CCC[C@H]1C(=O)N[C@H](C#N)Cc1nn[nH]n1`, the Potency is 20.4 nM (active).
